Records with an inconclusive call do not appear. A number with no mark means an inactive call. Active and inactive are the calls of the source. The call rests on the fitted dose curve; in most records, active means well fitted curve in the direction sought with a large enough effect; inconclusive means small, poorly fitted or top-dose-only effect, or another doubt; inactive means no such curve, though single readings can be large or run the other way.
biological target: Pyruvate kinase PKLR (Homo sapiens) (UniProt P30613); experiment: Confirmation Concentration-Response Assay for Activators of Human Reticulocyte Pyruvate Kinase; conditions: purified hPK-R, Kinase-Glo ATP luminescence, 1 h; series mostly up to 57.5 µM; activity change, positive = activation: at the top concentration
Description: Confirmatory assay NIH Chemical Genomics Center [NCGC] Wael M. Rabeh, Lyudmila Nedyalkova and Hee-Wan Park [Structural Genomics Consortium, 100 College St. Toronto, Ontario, Canada] NCGC Assay Overview: Human pyruvate kinase reticulocyte (hPK-R) enzyme was supplied as a highly purified (>95% pure) preparation from Structural Genomics Consortium in Toronto (Ontario, Canada) and assayed for its ability to generate ATP from ADP using phosphoenolpyruvate (PEP) as a substrate. ATP generation was detected in a coupled reaction by luciferase-mediated luminescence, an ATP-dependent process. Pyruvate kinase substrates, PEP and ADP, were present in the assay at Km and approximately 10-fold below Km respectively. The enzyme was assayed at an intermediate level of activity to screen for both inhibitors and activators.
NCGC Assay Protocol Summary for R-isoform Three uL of substrate mix (at r.t.) in assay buffer (50 mM Imidazole pH7.2, 50 mM KCl, 7 mM MgCl2, 0.01% Tween 20, 0.05% BSA) was dispensed into white solid bottom 1,536 well microtiter plates so that the final concentrations of substrates in the assay were 0.1 mM ADP and 0.5 mM PEP. 23 nL of compound were delivered by a pin tool and 1 uL of enzyme mix (final concentration of 0.1 nM) in assay buffer (4 degree Celsius) was added. Plates were incubated at room temperature for 1 hour. Two uL of detection mix (Kinase-Glo, Promega; at 4 degree Celsius protected from light) was added and luminescence read by a ViewLux (Perkin Elmer) at 1 second exposure/plate. Data were normalized to the uninhibited (row 31). Additionally, a no enzyme and 5-fold enzyme control was dispensed in row 32, split equally between the two conditions.

Chain of Pyruvate kinase PKLR (Homo sapiens) (P30613 whole entry, looked up): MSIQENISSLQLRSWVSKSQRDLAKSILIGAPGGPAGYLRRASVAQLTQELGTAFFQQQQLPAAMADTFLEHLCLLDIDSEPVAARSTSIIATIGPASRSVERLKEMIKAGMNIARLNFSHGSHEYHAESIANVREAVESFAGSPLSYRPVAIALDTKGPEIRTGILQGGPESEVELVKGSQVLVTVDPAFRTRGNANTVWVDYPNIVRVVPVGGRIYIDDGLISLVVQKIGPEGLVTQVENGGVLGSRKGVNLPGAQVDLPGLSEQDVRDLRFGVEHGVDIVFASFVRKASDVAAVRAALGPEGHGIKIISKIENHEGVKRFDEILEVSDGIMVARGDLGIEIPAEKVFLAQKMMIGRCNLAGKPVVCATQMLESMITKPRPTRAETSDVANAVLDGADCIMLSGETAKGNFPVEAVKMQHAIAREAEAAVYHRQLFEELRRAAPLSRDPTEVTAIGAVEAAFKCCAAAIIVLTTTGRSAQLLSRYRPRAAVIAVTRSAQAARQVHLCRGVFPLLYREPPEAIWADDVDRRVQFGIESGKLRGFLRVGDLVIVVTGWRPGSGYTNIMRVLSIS

Structure (SMILES) | Potency | activity change, positive = activation
Cc1cc2[nH]c3c(=O)n(Cc4ccccc4F)ncc3c2s1 | inactive | –
Cn1c2ccsc2c2ncn(Cc3ccccc3F)c(=O)c21 | – | 1.87%
Cc1cc2c(s1)c1cnn(Cc3cccc(F)c3)c(=O)c1n2C | – | -2.76%
Cc1cc2c(s1)c1cnn(Cc3ccc(F)cc3F)c(=O)c1n2C | – | -0.917%
Cc1ccc(Cn2ncc3c4sc(C)cc4n(C)c3c2=O)cc1 | – | 0.115%
Cn1c2cc(B(O)O)sc2c2cnn(Cc3ccccc3F)c(=O)c21 | – | 5.24%
COc1cc2c(s1)c1cnn(Cc3ccccc3F)c(=O)c1n2C | – | 1.99%
Cc1ccc(Cn2ncc3c4sc(C)cc4n(C)c3c2=O)c(C)c1 | – | -3.18%
COC(=O)c1cc2c(s1)c1cnn(Cc3ccccc3F)c(=O)c1n2C | – | -2.06% [at 28.7 µM]
Cc1cc2c(s1)c1cnn(Cc3cccc(Cn4ncc5c6sc(C)cc6n(C)c5c4=O)c3F)c(=O)c1n2C | – | -2.51%
Cc1cc2c(s1)c1cnn(Cc3ccccc3F)c(=O)c1n2C | inactive | –
O=S(=O)(c1ccc2c(c1)OCCCO2)N1CCN(S(=O)(=O)c2c(F)cccc2F)CC1 | – | 5.67%
O=S(=O)(c1ccc(Cl)cc1)N1CCN(S(=O)(=O)c2ccc3c(c2)OCCO3)CC1 | – | -2.24%
Cc1cc2c(s1)c1cnn(Cc3ccc(C(F)(F)F)cc3F)c(=O)c1n2C | – | 0.632%
Cn1c2cc(C#N)sc2c2cnn(Cc3ccccc3F)c(=O)c21 | inactive | –
COc1ccc(S(=O)(=O)N2CCN(S(=O)(=O)c3ccc4c(c3)OCCO4)CC2)cc1 | 1.41 µM (active) | –
Cc1cc2c(s1)c1cnn(Cc3ccccc3F)c(=O)c1n2C(C)C | – | -3.41%
CC(=O)c1cc2c(s1)c1cnn(Cc3ccccc3F)c(=O)c1n2C | – | 3.32%
Cc1cc2c(s1)c1cnn(Cc3ccc(-c4ccccc4)cc3)c(=O)c1n2C | – | -5.57%
CCc1cc2c(s1)c1cnn(Cc3ccccc3F)c(=O)c1n2C | – | -7.08%
Cc1cc2c(s1)c1cnn(Cc3ccccc3)c(=O)c1n2C | – | 0.949%
CCCCCn1ncc2c3sc(C)cc3n(C)c2c1=O | – | -3.84%
CC(=O)Nc1cc2c(s1)c1cnn(Cc3ccccc3F)c(=O)c1n2C | – | 2.97%

Reference: PubChem BioAssay AID1782 (National Center for Advancing Translational Sciences (NCATS), 2009)
